Drawing on PubChem BioAssay AID1479148 (National Center for Advancing Translational Sciences (NCATS), 2020), this text covers Potency for 18 compounds.

The experiment can be described thus: Confirmatory qHTS for inhibitors of SARS-S pseudo-typed particle cell entry.

The structures appear in SMILES notation. Results filed as inconclusive are left out. Activity calls are given as the source filed them. Calls come from the whole dose curve.

Consider `C=C1c2c(Cl)ccc(O)c2C(O)=C2C(=O)[C@@]3(O)C(O)=C(C(N)=O)C(=O)[C@@H](N(C)C)[C@@H]3[C@@H](O)[C@H]12`, for which the Potency is 15200 nM (active). In the case of `CC(C)OC(=O)[C@H](C)N[P@](=O)(CO[C@H](C)Cn1cnc2c(N)ncnc21)Oc1ccccc1` it was 171 nM (active); in that of `C=CC(=O)Nc1cc(Nc2nccc(-c3cn(C)c4ccccc34)n2)c(OC)cc1N(C)CCN(C)C`, 1520 nM (active); in that of `Cc1c(N)nc(C(CC(N)=O)NCC(N)C(N)=O)nc1C(=O)NC(C(=O)NC(C)C(O)C(C)C(=O)NC(C(=O)NCCc1nc(-c2nc(C(=O)NCCCN[C@@H](C)c3ccccc3)cs2)cs1)C(C)O)C(O[C@@H]1O[C@@H](CO)[C@@H](O)[C@H](O)[C@@H]1O[C@H]1O[C@H](CO)[C@@H](O)[C@H](OC(N)=O)[C@@H]1O)c1cnc[nH]1` (stereo partly drawn), 857 nM (active). For the compound `O=C(Nc1ccc([N+](=O)[O-])cc1Cl)c1cc(Cl)ccc1O`, the Potency is 541 nM (active). In the case of `CCN1CCN(Cc2ccc(Nc3ncc(F)c(-c4cc(F)c5nc(C)n(C(C)C)c5c4)n3)nc2)CC1` it was 961 nM (active); in that of `COc1cccc2c1C(=O)c1c(O)c3c(c(O)c1C2=O)C[C@@](O)(C(=O)CO)C[C@@H]3O[C@H]1C[C@H](N)[C@H](OC2CCCCO2)[C@H](C)O1` (stereo partly drawn), 7640 nM (active). On to `CCC(C)(C)C(=O)O[C@H]1C[C@@H](C)C=C2C=C[C@H](C)[C@H](CC[C@@H]3C[C@@H](O)CC(=O)O3)[C@H]21`, for which the Potency is 607 nM (active).

In the case of `CC(C)(C)NC(=O)[C@H]1CC[C@H]2[C@@H]3CC[C@H]4NC(=O)C=C[C@]4(C)[C@H]3CC[C@]12C`, the Potency entry is “inactive”. In the case of `O=C(O)c1cc(O)c2c(c1)[C@H]([C@H]1c3cc(C(=O)O)cc(O)c3C(=O)c3c(O[C@@H]4O[C@H](CO)[C@@H](O)[C@H](O)[C@H]4O)cccc31)c1cccc(O[C@@H]3O[C@H](CO)[C@@H](O)[C@H](O)[C@H]3O)c1C2=O` it was “inactive”; in that of `O=C1CCc2ccc(OCCCCN3CCN(c4cccc(Cl)c4Cl)CC3)cc2N1`, 19200 nM (active). The same measure for `CCN(CC)CCNC(=O)c1c(C)[nH]c(/C=C2\C(=O)Nc3ccc(F)cc32)c1C`: 6070 nM (active); for `COc1cccc2c1C(=O)c1c(O)c3c(c(O)c1C2=O)C[C@@](O)(C(=O)CO)CC3OC1CC(N2CCOC(OC)C2)C(O)C(C)O1` (stereo partly drawn): 96.1 nM (active); for `Nc1ccn([C@@H]2O[C@H](CO)[C@@H](O)C2(F)F)c(=O)n1`: 192 nM (active). The same measure for `CC(=O)[C@]1(O)Cc2c(O)c3c(c(O)c2[C@@H](O[C@H]2C[C@H](N)[C@H](O)[C@H](C)O2)C1)C(=O)c1ccccc1C3=O`: 6070 nM (active); for `COC(=O)C1=C(C)NC(C)=C(C(=O)OCC(C)C)C1c1ccccc1[N+](=O)[O-]` (stereo not drawn): 19200 nM (active); for `COc1cc(N)c(Cl)cc1C(=O)NC1CCN(CCCOc2ccc(F)cc2)CC1OC` (stereo not drawn): “inactive”. Turning to `Cc1cc(C(C#N)c2ccc(Cl)cc2)c(Cl)cc1NC(=O)c1cc(I)cc(I)c1O` (stereo not drawn), the Potency was 30400 nM (active).
